Shown are actives, neighbours in structure and some others; about 4.6% of the full set was active somewhere.
TIM10 inh: growth inhibitors of TIM10 yeast strain; S. cerevisiae TIM10 strain growth, BacTiter-Glo luminescence, 24 h; inhibition, % at 10 µM; hit rate 1.4% among 330,000;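 active = inhibition of 40% or more at the single tested concentration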;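 note: wild-type TIM10 isogenic control strain grown at permissive 25 °C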
tim23-1 inh: growth inhibitors of tim23-1 mutant yeast; S. cerevisiae tim23-1 growth, BacTiter-Glo luminescence, 24 h; inhibition, % at 20 µM; hit rate 1.3% among 330,000;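 active = growth inhibition of the mutant yeast at or above 50%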;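 note: temperature-sensitive mutant grown at 25 °C; plate controls were DMSO-treated mutant yeast for no effect and medium wells lacking yeast for full effect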
NALP3 yeast inh: inhibitors of NALP3 inflammasome in yeast. Yeast reconstituted NLRP3/ASC/caspase-1, beta-gal luminescence, 24 h. inhibition, % at 10 µM. hit rate 0.39% among 330,000. AID 2825;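 active = inhibition of 50% or more; inactive = inhibition below 50%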;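 note: plate controls were induced DMSO wells for no effect and uninduced yeast grown without galactose for full effect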
tim10-1 inh: inhibits growth of tim10-1 mutant yeast. hit rate 2.2% among 330,000. S. cerevisiae tim10-1 ts strain growth, BacTiter-Glo, 24 h. inhibition, % at 20 µM. AID 463190;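 active = inhibition of at least 40%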;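 note: mutant grown at 25 °C; 0% = DMSO wells with yeast and 100% = wells holding no yeast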
SKKanGAS inh: inhibitors of SKKanGAS S. pyogenes growth in kanamycin (SK-promoter or general growth effect) | inhibition, % at 7.5 µM | BacTiter-Glo, 6 h | AID 1662 | hit rate 1.3% among 300,000;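 active = mean replicate score, as percent of positive control median, at least 50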;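 note: strain carries kanamycin resistance gene driven by streptokinase promoter and grows in 40 µg/ml kanamycin; loss of luminescence reflects streptokinase promoter inhibition or plain growth inhibition; 0% = median of DMSO wells and 100% = positive control at its reference dose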
Numbers without * were called inactive.

For O=[N+]([O-])c1cc(C(F)(F)F)cc([N+](=O)[O-])c1NCCNC(=S)Nc1ccc(Cl)c(Cl)c1 the results were TIM10 inh 10, tim23-1 inh 28, NALP3 yeast inh 19, tim10-1 inh 37 and SKKanGAS inh 102*.
CC(C)(C)c1ccc(OCCCC(=O)NC2=NCCS2)cc1 was read as TIM10 inh 11, tim23-1 inh 15, NALP3 yeast inh 35, tim10-1 inh 30 and SKKanGAS inh 62*.
CC(C)=CCOc1ccc([C@@H]2COc3c(ccc4c3C=CC(C)(C)O4)C2)c(O)c1 was read as TIM10 inh 7, tim23-1 inh 8, NALP3 yeast inh 16, tim10-1 inh 5 and SKKanGAS inh 100*.
Screening CN(C)S(=O)(=O)c1ccc(Cl)c(NC(=O)CN2CCN(Cc3ccc4c(c3)OCO4)CC2)c1 returned TIM10 inh 3, tim23-1 inh 0, NALP3 yeast inh 9, tim10-1 inh -20 and SKKanGAS inh -4.
Screening Cc1cc(C)c(C#N)c(SCc2ccc(F)cc2)n1 returned TIM10 inh 20, tim23-1 inh 12, NALP3 yeast inh 19, tim10-1 inh 15 and SKKanGAS inh 23.
COc1ccc(NC(=O)c2cc(C3CC3)nc3c2cnn3C(C)C)cc1OC was read as TIM10 inh -15, tim23-1 inh 21, NALP3 yeast inh 30 and tim10-1 inh -1.
`FC(F)(F)c1cc(CCN2C(=S)NC[C@@H]2CC2CCCCC2)cc(C(F)(F)F)c1` gave TIM10 inh 19, tim23-1 inh 22, NALP3 yeast inh 26, tim10-1 inh 28 and SKKanGAS inh 68*.
COc1ccc(NS(=O)(=O)c2ccc(O)c(NS(=O)(=O)c3ccc(NC(C)=O)cc3)c2)cc1 was read as TIM10 inh 8, tim23-1 inh -3, NALP3 yeast inh 11 and tim10-1 inh -12.
Screening CC(C)N(C(=O)Cn1c(=O)oc2ccccc21)c1ccccc1 returned TIM10 inh -1, tim23-1 inh 19, NALP3 yeast inh 5, tim10-1 inh 18 and SKKanGAS inh 0.
Screening Cc1onc(-c2ccccc2)c1C(=O)NC(=S)NNC(=O)c1ccccc1O returned TIM10 inh 9, tim23-1 inh 40, NALP3 yeast inh 5, tim10-1 inh 9 and SKKanGAS inh 87*.
Clc1ccc(-c2nc(N3CCCCC3)nc3ccccc23)cc1 was read as TIM10 inh 24, tim23-1 inh 1, NALP3 yeast inh -8, tim10-1 inh 15 and SKKanGAS inh 90*.
For O=C(Cc1c(Cl)cccc1Cl)N1CCN(S(=O)(=O)c2cccs2)CC1 the results were TIM10 inh -1, tim23-1 inh 19, NALP3 yeast inh 10 and tim10-1 inh 17.
O=C(Nc1nnc(-c2ccccn2)o1)c1cccc(Br)c1 was read as TIM10 inh -11, tim23-1 inh 13, NALP3 yeast inh -11, tim10-1 inh 13 and SKKanGAS inh 67*.
Screening CC(C)(C)c1ccc(OCC(=O)NNC(=S)NC(=O)c2ccco2)c(Br)c1 returned TIM10 inh 32, tim23-1 inh 27, NALP3 yeast inh 43, tim10-1 inh 22 and SKKanGAS inh 119*.
`C/C(=N\NC(=O)c1ccccc1F)c1cccc(NC(=O)c2ccccc2)c1` gave TIM10 inh 0, tim23-1 inh 6, NALP3 yeast inh 2, tim10-1 inh 5 and SKKanGAS inh 4.
COc1cccc(CCNC(=O)c2cc(COc3c(F)cccc3F)on2)c1 was read as TIM10 inh -2, tim23-1 inh 20, NALP3 yeast inh 13, tim10-1 inh 24 and SKKanGAS inh -9.
`COc1ccc(C(=O)OCCCc2cc3ccccc3c(=O)o2)cc1` gave TIM10 inh -18, tim23-1 inh 33, NALP3 yeast inh 25 and tim10-1 inh 10.
`O=S(=O)(c1ccc2c(c1)oc1ccccc12)N1CCOCC1` gave TIM10 inh 14, tim23-1 inh 15, NALP3 yeast inh 20, tim10-1 inh 7 and SKKanGAS inh -3.
`Cc1ccc2nc(/C(C#N)=C/c3ccc(-c4ccccc4C(=O)O)o3)[nH]c2c1` gave TIM10 inh 2, tim23-1 inh 14, NALP3 yeast inh 11, tim10-1 inh 9 and SKKanGAS inh 14.
`COc1ccc(/C=N/NC(=O)c2cc3cc(OC)c(OC)cc3[nH]2)cc1` gave TIM10 inh 2, tim23-1 inh 22, NALP3 yeast inh 4, tim10-1 inh 14 and SKKanGAS inh 12.
For COc1ccccc1Oc1cn[nH]c1-c1ccc(OCC(=O)NN)cc1O the results were TIM10 inh 13, tim23-1 inh 8, NALP3 yeast inh 19, tim10-1 inh 12 and SKKanGAS inh 50*.
O=C(/C=C/c1ccco1)NC(=S)Nc1cc(C(F)(F)F)ccc1N1CCOCC1 was read as TIM10 inh 32, tim23-1 inh 22, NALP3 yeast inh 25, tim10-1 inh 39 and SKKanGAS inh 7.
`CN1CCN(C(c2ccccn2)c2cc(Cl)c3cccnc3c2O)CC1` (configuration not stated) gave TIM10 inh -38, tim23-1 inh 34, NALP3 yeast inh 37, tim10-1 inh -23 and SKKanGAS inh 19.
CC(C)=CCCC1(C)C=Cc2c(c(C)cc3c2[nH]c2cc(O)ccc23)O1 (configuration not stated) was read as TIM10 inh -3, tim23-1 inh 22, NALP3 yeast inh 3, tim10-1 inh 21 and SKKanGAS inh 107*.
Cc1ccc(S(=O)(=O)N(C)CC(=O)N2CCCCCCC2)cc1 was read as TIM10 inh 0, tim23-1 inh 21, NALP3 yeast inh 30, tim10-1 inh 13 and SKKanGAS inh -1.
For CCc1nnc(NC(=O)c2sc3nc4cc(C)ccc4cc3c2N)s1 the results were TIM10 inh 15, tim23-1 inh 30, NALP3 yeast inh 20, tim10-1 inh 32 and SKKanGAS inh 93*.
Screening Nc1nonc1-n1nnc(C(=O)N/N=C/c2cc(Cl)ccc2O)c1CN1CCCCCC1 returned TIM10 inh 27, tim23-1 inh 35, NALP3 yeast inh 9, tim10-1 inh 35 and SKKanGAS inh 50*.
Cc1ccc(CC(NC(=O)C2CCCCC2)C(=O)O)cc1 (configuration not stated) was read as TIM10 inh -13, tim23-1 inh 15 and tim10-1 inh -10.
`CCN1C(=O)/C(=C\c2ccc(-c3ccc([N+](=O)[O-])cc3OC)o2)SC1=Nc1cccc(C(=O)O)c1` gave SKKanGAS inh 56*.
`Fc1cccc2sc(Nc3nc4cc5c(cc4s3)OCO5)nc12` gave TIM10 inh 21, tim23-1 inh 28, NALP3 yeast inh 19, tim10-1 inh 23 and SKKanGAS inh 53*.
Screening Cc1ccc(-n2c(C)cc(=O)cc2C)cc1[N+](=O)[O-] returned TIM10 inh 6, tim23-1 inh 4, NALP3 yeast inh -2, tim10-1 inh -4 and SKKanGAS inh 6.
